# Assay results from PubChem BioAssay (NCI).
# “And” between values parts separate entries of the source, which are not always exact repeats. Equal entries are not always repeated. Compounds without any hit were thinned out: in the full panel of roughly 79,000, 15% have a hit. Some compounds were tested as several samples or in several runs, with calls that do not always agree. The source made the active and inactive calls. No stated cut-off is given here; in the data, active means growth inhibition above about 70%; inactive means the rest.
# Assays:
# [1] = NCI Yeast Anticancer Drug Screen. Data for the rad50 strain (AID 155);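 further: 0% = growth of vehicle-only cultures of the same strain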; settings: S. cerevisiae rad50 strain growth inhibition, stronger effect = higher value
# In short: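 DNA repair mutant yeast, compound exposure, growth read-out; inhibition is taken relative to vehicle.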
# [2] = NCI Yeast Anticancer Drug Screen. Data for the mec2-1 strain (AID 157); settings: S. cerevisiae mec2-1 strain, stronger effect = higher value
# In short: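 Using mec2-1 yeast: add compound, measure growth, express inhibition versus vehicle-treated cultures.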
# [3] = NCI Yeast Anticancer Drug Screen. Data for the sgs1 mgt1 strain (AID 161);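 further: 0% = growth of cultures given vehicle only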; settings: S. cerevisiae sgs1 mgt1 strain, stronger effect = higher value
# In short: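 Yeast cells carrying a defined DNA-repair defect were exposed to test compounds. Growth inhibition was measured relative to vehicle-treated controls.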
# [4] = NCI Yeast Anticancer Drug Screen. Data for the cln2 rad14 strain (AID 165);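 further: 0% = growth equal to vehicle treated cultures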; settings: S. cerevisiae cln2 rad14 strain, stronger effect = higher value
# In short: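 Yeast strain cln2 rad14, bearing defects in cell cycle control and DNA repair, serves as the test system; values reflect growth inhibition compared with vehicle.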
# [5] = NCI Yeast Anticancer Drug Screen. Data for the bub3 strain (AID 167); settings: S. cerevisiae bub3 mutant strain, stronger effect = higher value
# In short: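 In this screen, a yeast mutant lacking normal mitotic checkpoint function is challenged with compound. Relative growth versus vehicle gives the inhibition value.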
# [6] = NCI Yeast Anticancer Drug Screen. Data for the mlh1 rad18 strain (AID 175); settings: S. cerevisiae mlh1 rad18 strain growth inhibition, stronger effect = higher value
# In short: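 Steps: expose repair-defective yeast to compound; measure growth; express inhibition against vehicle-treated controls.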
# [7] = at 5.0 µM (retest, dose inferred, filed as 0.5)
# [8] = at 50.0 µM (retest, dose inferred, filed as 5.0)
SMILES,"growth inhibition [1, 7]","growth inhibition [1, 8]",growth inhibition ([1]; at 50.0 µM),"growth inhibition [2, 7]","growth inhibition [2, 8]",growth inhibition ([2]; at 50.0 µM),"growth inhibition [3, 7]","growth inhibition [3, 8]",growth inhibition ([3]; at 50.0 µM),"growth inhibition [4, 7]","growth inhibition [4, 8]",growth inhibition ([4]; at 50.0 µM),"growth inhibition [5, 7]","growth inhibition [5, 8]",growth inhibition ([5]; at 50.0 µM),"growth inhibition [6, 7]","growth inhibition [6, 8]",growth inhibition ([6]; at 50.0 µM)
CSC1SCC2C(=O)N(C)C(C(C)C)C(=O)OCC(NC(=O)c3cnc4ccccc4n3)C(=O)NC(C)C(=O)N(C)C1C(=O)N(C)C(C(C)C)C(=O)OCC(NC(=O)c1cnc3ccccc3n1)C(=O)NC(C)C(=O)N2C (stereo not given),8% (inactive) and 97% (active),98% (active) and 97% (active),98.8% (active) and 91.2% (active),4% (inactive) and 99% (active),98% (active),99.5% (active) and 91.7% (active),2% (inactive) and 98% (active),98% (active),98.8% (active) and 93% (active),8% (inactive) and 94% (active),98% (active) and 96% (active),98.2% (active) and 90.2% (active),7% (inactive) and 96% (active),98% (active) and 97% (active),98.7% (active) and 90.3% (active),6% (inactive) and 98% (active),98% (active) and 97% (active),99% (active) and 90.2% (active)
COc1ccc2c(c1)c[n+](C)c1c3cc(OC)c(OC)cc3ccc21,17% (inactive),23% (inactive),5.2% (inactive) and 37.6% (inactive),23% (inactive),20% (inactive),2.8% (inactive) and 35.4% (inactive),-21% (inactive),47% (inactive),43.2% (inactive) and 48.9% (inactive),-12% (inactive),-8% (inactive),34.6% (inactive) and 13.8% (inactive),8% (inactive),61% (inactive),25.9% (inactive) and 19.1% (inactive),16% (inactive),19% (inactive),-19.9% (inactive) and 32.5% (inactive)
COc1cccc(OCCC#N)c1,2% (inactive),27% (inactive),-6.7% (inactive) and 72.8% (active),-1% (inactive),0% (inactive),4.05% (inactive) and 4.85% (inactive),-1% (inactive),12% (inactive),-5.2% (inactive) and 31.4% (inactive),-7% (inactive),-1% (inactive),-34.8% (inactive) and 20.4% (inactive),-6% (inactive),-5% (inactive),-8.35% (inactive) and -22.1% (inactive),4% (inactive),19% (inactive),-1.9% (inactive) and 44.9% (inactive)
COc1ccc(/C=C/C(=O)CCN2CCN(CCC(=O)/C=C/c3ccc(OC)cc3)CC2)cc1,16% (inactive),99% (active),81.7% (active),-15% (inactive),99% (active),90.7% (active),-4% (inactive),99% (active),90.2% (active),-20% (inactive),99% (active),29.9% (inactive),-59% (inactive),99% (active),87% (active),-5% (inactive),98% (active),91.5% (active)
O/N=C(\CC(O)(C(F)(F)F)C(F)(F)F)c1cccc(Cl)c1,13% (inactive),80% (active),91% (active),17% (inactive),98% (active),93.6% (active),10% (inactive),97% (active),92.8% (active),8% (inactive),95% (active),89% (active),14% (inactive),97% (active),90.5% (active),26% (inactive),97% (active),89.3% (active)
CCCCCC[C@H](C/C=C\CCCCCCCC(=O)OC)OC(C)=O,-6% (inactive),27% (inactive),-0.2% (inactive) and -4.1% (inactive),-4% (inactive),69% (inactive),2.25% (inactive) and -0.75% (inactive),-6% (inactive),42% (inactive),29.2% (inactive) and -40.8% (inactive),-1% (inactive),-4% (inactive),73.5% (active) and 54.6% (inactive),-6% (inactive),92% (active),3.65% (inactive) and -26.2% (inactive),-3% (inactive),21% (inactive),9.45% (inactive) and -22.9% (inactive)
CCCCN(C(=O)CCl)c1ccccc1,2% (inactive),13% (inactive),50.3% (inactive),-1% (inactive),9% (inactive),19.1% (inactive),-4% (inactive),3% (inactive),54.2% (inactive),1% (inactive),5% (inactive),20% (inactive),-9% (inactive),-16% (inactive),34.9% (inactive),0% (inactive),10% (inactive),73.7% (active)
COC(O)C(=O)c1c2c(cc3c1CCC3)CCCC2 (stereo not given),96% (active),100% (active),81.1% (active),98% (active),99% (active),88.4% (active),98% (active),99% (active),89.1% (active),85% (active),100% (active),91.7% (active),99% (active),100% (active),90.5% (active),98% (active),100% (active),92.5% (active)
O=C(NO)c1cccnc1,2% (inactive),3% (inactive),66.3% (inactive),2% (inactive),-1% (inactive),16.1% (inactive),-4% (inactive),-3% (inactive),29.1% (inactive),1% (inactive),0% (inactive),14.8% (inactive),4% (inactive),-2% (inactive),11.8% (inactive),3% (inactive),5% (inactive),16.4% (inactive)
COC(=O)CSC(=S)N1CCOCC1,2% (inactive),6% (inactive),-6.85% (inactive),9% (inactive),4% (inactive),-5.75% (inactive),4% (inactive),22% (inactive),-5.3% (inactive),7% (inactive),-4% (inactive),-38% (inactive),-3% (inactive),-5% (inactive),-10.1% (inactive),4% (inactive),5% (inactive),24.2% (inactive)
O=C(CC(=O)CC(O)(c1ccccc1)c1ccccc1)CC(=O)c1ccccc1,-4% (inactive),95% (active),98.4% (active),-10% (inactive),98% (active),98% (active),0% (inactive),98% (active),98% (active),-11% (inactive),94% (active),98% (active),-8% (inactive),96% (active),97.2% (active),30% (inactive),97% (active),98% (active)
Fc1cccc(NC(=S)SCc2ccc(Cl)c(Cl)c2)c1,8% (inactive),94% (active),98.2% (active),3% (inactive),93% (active),99.2% (active),6% (inactive),98% (active),99% (active),-7% (inactive),85% (active),98.8% (active),0% (inactive),95% (active),98% (active),4% (inactive),96% (active),99% (active)
Clc1cc(Cl)c(Cl)nn1,13% (inactive),83% (active),59.6% (inactive) and 86% (active),3% (inactive),38% (inactive),2.1% (inactive) and 44.9% (inactive),-1% (inactive),24% (inactive),3.1% (inactive) and 15.5% (inactive),-8% (inactive),25% (inactive),-7.45% (inactive) and 16.4% (inactive),6% (inactive),48% (inactive),18.6% (inactive) and 60.8% (inactive),1% (inactive),45% (inactive),15.8% (inactive) and 25% (inactive)
CC(C)C1=C(O)C2=C(C(=O)C1=O)C1(C)CCCC(C)(C)C1CC2O (stereo not given),42% (inactive),98% (active),36.9% (inactive) and 14.3% (inactive),55% (inactive),98% (active),22.1% (inactive) and -9.35% (inactive),48% (inactive),98% (active),45% (inactive) and 39.5% (inactive),46% (inactive),98% (active),32.4% (inactive) and 6.45% (inactive),75% (active),97% (active),56.6% (inactive) and 17.4% (inactive),56% (inactive),98% (active),83.1% (active) and 21.6% (inactive)
Cc1nc2c(Br)cc(Br)cc2c(=O)n1-c1ccccc1NC1OC(CO)C(O)C(O)C1O (stereo not given),9% (inactive),41% (inactive),-11.9% (inactive) and 65.8% (inactive),5% (inactive),32% (inactive),-33.6% (inactive) and 17.9% (inactive),7% (inactive),25% (inactive),-5.65% (inactive) and 47.2% (inactive),11% (inactive),75% (active),-54.8% (inactive) and 64.5% (inactive),7% (inactive),56% (inactive),-31.3% (inactive) and 74.8% (active),-25% (inactive),67% (inactive),-35.1% (inactive) and 75% (active)
